Results filed as inconclusive are left out. Active and inactive are the calls of the source. Rule for the calls: active = hit-call score of the fitted dose curve at least 0.9, where 1 is the maximum; inconclusive = response in the unintended direction; inactive = score below 0.9.

For this assay, the system named is Sodium/Iodide Symporter (NIS), SLC5A5 (gene 6528). The assay is described as follows: CPHEA_Stoker_NIS_Inhibition_RAIU: CPHEA's Radioactive Iodide Uptake (RAIU) Assay for Sodium/Iodide Symporter (NIS) Inhibition, Stoker and Laws Labs (AID 2283841). As for the experimental part: CPHEA_Stoker_NIS is a cell-based, single-readout assay that uses hNIS-HEK293T-EPA, a novel human kidney cell line expressing human NIS, with measurements taken at 2 hours after chemical dosing in a 96-well plate. This radioactive iodide uptake (RAIU) assay is used to identify inhibitors of NIS-mediated iodide uptake. A parallel cytoxicity assay (Cell Titer Glo, Promega) was also run in the same cell line.CPHEA_Stoker_NIS_Inhibition_RAIU is one of 2 assay components measured from the CPHEA_Stoker_NIS assay. It is designed to make measurements of radioactive substrate uptake to understand transporter function, as detected with 125-i signals by MicroBeta radioactivity plate reader technology.Data from the assay component CPHEA_Stoker_NIS_Inhibition_RAIU was analyzed at the endpoint, CPHEA_Stoker_NIS_Inhibition_RAIU, in the positive analysis fitting direction relative to DMSO as the negative control and baseline of activity. Measures of radioactive substrate uptake for loss-of-signal activity can be used to understand the effects on transporter function at the pathway level as they relate to the sodium-iodide symporter, gene SLC5A5. To generalize the intended target to other relatable targets, this assay endpoint is annotated to the transporter intended target family, where the subfamily is sodium-iodide symporter (NIS).
hNIS-HEK293T-EPA cells were seeded with a MultiFlo FX dispenser (BioTek, Winooski, VT) into ScintiPlate-96 microplates (Perkin Elmer, Waltham, MA) at a density of 4.0x10^4 cells per well in 200uL growth media and incubated for 40 hours before experimentation. On day of the assay, carrier-free 125I (Perkin-Elmer, Waltham, MA; specific activity: 17.4Ci/mg) was diluted with Hanks' balanced salt solution (Sigma, St. Louis, MO) supplemented with 10mM HEPES (uptake buffer; pH 7.4) at 5uCi/mL (288pg 125I/mL uptake buffer; 2.30nM). The assay was initiated by washing cells twice with 200uL uptake buffer using a 96-well Tecan HydroSpeed plate washer (Tecan, Mannedorf, Switzerland). Uptake buffer (59.7uL) was then added back to each well. Chemical samples (350nL at 200X) were administered using the HDR tool as previously described to achieve a 1X chemical/0.5% final DMSO concentration with subsequent addition of 10uL of 125I dilution (final [125I]: 329pM; 2.88pg/well) for a final reaction volume of 70uL/well. Cells were incubated at room temperature for 2 hours and then washed twice with 200uL ice cold uptake buffer. All uptake buffer was aspirated from wells, plates were sealed, and read on a MicroBeta2 plate reader (Perkin Elmer, Waltham, MA) using a detection protocol to measure CPM corresponding to intracellular 125I concentration. Each chemical concentration (0.001, 0.01, 0.1, 1.0, 10, and 100uM) was assayed in triplicate with three independent biological replicate plates (3 sequential cell passages). Additionally, a concentration response of NaClO4 (0.001, 0.01, 0.1, 1.0, 10, and 100uM) served as a positive control inhibition curve on each RAIU assay plate. DMSO control wells were assayed on each plate as a measure of maximum iodide uptake for normalization and determination of intra- and inter-assay variation. (Toxicol In Vitro, 2017, 40:66-78).
For `CN(C)CCCN1c2ccccc2Sc2ccc(Cl)cc21`, the outcome was inactive.
Still for that read-out and setting: for `O=Cc1ccccc1C=O` the value was “inactive”.
The same measure, in the same setting: for `CC(=O)OCC(COC(C)=O)OC(C)=O` the value was “inactive”; for `CCCCCCCCCCCCCCOS(=O)(=O)O`, “inactive”; for `Cc1ccc(-c2cc(C(F)(F)F)nn2-c2ccc(S(N)(=O)=O)cc2)cc1`, “inactive”.
Turning to `CCN(CC)CCOc1ccc(C(=C(Cl)c2ccccc2)c2ccccc2)cc1`, the result was inactive.
The term AC50 denotes the concentration at which the activity in the assay is half-maximal. Take `O=C1OC(c2ccc(O)cc2)(c2ccc(O)cc2)c2ccccc21`: the AC50 is 0.722 µM (active).
Take `O=C(Oc1ccccc1)c1cccc(C(=O)Oc2ccccc2)c1`: the result was inactive.
The same measure, in the same setting: as for `CCCCCCC(CCCCCCCCCCC(=O)OCC(COC(C)=O)OC(C)=O)OC(C)=O` (stereo not drawn), the entry is “inactive”; as for `CC(COCC(C)OC(=O)c1ccccc1)OC(=O)c1ccccc1` (stereo not drawn), “inactive”.
As to `CCC(C)N(C)C(=O)c1cc2ccccc2c(-c2ccccc2Cl)n1` (stereo not drawn), the AC50 was 30 µM (active).
Turning to `CC(=O)O[C@]1(C(C)=O)CC[C@H]2[C@@H]3C=C(Cl)C4=CC(=O)[C@@H]5C[C@@H]5[C@]4(C)[C@H]3CC[C@@]21C`, the outcome was inactive.
With `Cc1c(C)c2c(c(C)c1O)CCC(C)(COc1ccc(CC3SC(=O)NC3=O)cc1)O2` (stereo not drawn), the AC50 is 50 µM (active).

Values taken from PubChem BioAssay (EPA / NIEHS).
